Experimental data taken from the supplement of paper PMC10338343.

System: MILI (PIWIL2) piRISC loaded with L1MC piRNA (26 nt)
Experiment: pre-steady-state target cleavage rate (min^-1); guide: L1MC piRNA 5'p-UAACUAAAUACUAUGCAAGCUGUAGG; MIWI and MILI are mouse PIWI proteins and EfPiwi is from a freshwater sponge; tags in brackets are library labels; higher = faster piRNA-guided slicing of the target
Settings: auxiliary factor: none (no GTSF1)
Method in brief: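 Cleave-'n-Seq used a transcribed, DNA-blocked target RNA library at 0.1 nM and active affinity-purified piRISC with one synthetic guide at 1 nM, with or without 500 nM GTSF1 partner protein, in HEPES–potassium acetate buffer at 33 °C for 0–8 or 0–960 min. Uncleaved targets were sequenced and normalised to depth and to weakly complementary targets, and three trials were pooled with k3 capped at 0.0001 min^-1. The pre-steady-state cleavage rate was estimated by a burst-and-steady-state fit.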

pre-steady-state target cleavage rate, < 0.0001:
UCCUGGAUGUCGAACGUGAGUAUUUAGUUA
UCCUGGAUGUCGAACGAAAGUAUUUUGUUA
UCCUGGAUGAGCUUGCUAUCAUAAAUCAAA [g15:g21:cont:t1A]
UCCUGGAUGUCGAAGCAUUGUAUAUAGUUA
UCCUGGAUGUCGAACCAUAGUAUUUUCAAA [g6:g15:cont:t1A]
UCCUGGAUGUCGAACGUAAGAUAUUUAGUUA
